# Compound activity: PubChem, National Center for Advancing Translational Sciences (NCATS)
# Compounds with a hit are over-represented: about 2.4% of the library has one in this group of screens.
# GLP-1R agonist = agonists of human GLP-1 receptor. Potency, µM (top dose mostly 45.6 µM), for the others: top-dose activation, hits mostly activators. hit rate 0.007% among 380,000. AID 624172. P43220. HEK293 GLP-1R CRE-luciferase, luminescence, 4-6 h; cells express a hypersensitive GLP-1R form; further: potency means the concentration at half of the fitted maximal effect; % of control where 0% means no effect
# TRHR PAM = allosterically enhances the human TRH receptor. enhancement, % at 2 µM. P34981. TRHR cells, fluo-8 calcium fluorescence, EC20 TRH enhancement. hit rate 0.66% among 360,000; in the data active means enhancement above about 30%; further: 0% is about no effect
# Target sequence (P34981 whole entry, looked up): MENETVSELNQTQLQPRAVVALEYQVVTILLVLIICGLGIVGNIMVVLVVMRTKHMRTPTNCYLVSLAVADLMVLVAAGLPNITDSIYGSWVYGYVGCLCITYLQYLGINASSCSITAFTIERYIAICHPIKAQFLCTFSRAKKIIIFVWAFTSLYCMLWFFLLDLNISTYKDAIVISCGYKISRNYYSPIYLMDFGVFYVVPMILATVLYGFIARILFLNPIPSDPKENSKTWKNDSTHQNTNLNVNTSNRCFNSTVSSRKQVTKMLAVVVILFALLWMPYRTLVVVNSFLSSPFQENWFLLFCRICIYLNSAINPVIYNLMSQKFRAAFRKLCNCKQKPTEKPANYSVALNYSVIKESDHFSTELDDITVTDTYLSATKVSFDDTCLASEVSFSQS
#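 Enhancer read-out: after compound pinning and an initial kinetic agonist-mode read, an EC20 of TRH (10 nM final) was injected and fluo-8 calcium signal (Ex 480/Em 530) followed at 1 s/cycle for 100 cycles in TRHR-expressing cells.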
# TRHR agonist = activates the human TRH receptor. TRHR cells, calcium flux fluo-8, FDSS agonist mode. activation, % at 2 µM. hit rate 0.18% among 360,000; in the data active means activation above about 30%; further: 0% is about no effect
#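 TRHR-expressing cells loaded with fluo-8 calcium dye; 23 nL library compound pin-transferred, kinetic FDSS fluorescence (Ex 480/Em 530) recorded about 180 s for agonist-induced calcium release, before a 10 nM TRH EC20 addition for potentiator mode.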
# GLP1R cytotox = cytotoxicity in counter-screen for GLP-1R inverse agonists. HEK293 cAMP-luciferase reporter cells, luminescence, 24 h. Potency, µM (series often up to 38.3 µM), without a hit: top-dose activity change, negative = inhibition, most hits filed as inhibitors. hit rate 0.13% among 410,000. AID 624418;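 further: loss of luciferase light is scored as toxicity; potency means the concentration at half of the fitted maximal effect; on the % scale 0 is the no-effect control and ±100 the full control effect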
#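 Step one: seed cells (200 cells/uL, DMEM with 10% Nu serum, 1% pen-strep). Step two: 12-hour incubation at 37 deg C. Step three: pin 23 nL compound, incubate 24 hr. Step four: add luciferase reagent, read luminescence 12 min later.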
# GLP1R inv ag = acts as inverse agonist at human GLP-1 receptor. HEK293 GLP-1R CRE-luciferase, luminescence, 24 h; GLP-1R form is constitutively active. Potency, µM (top dose mostly 38.3 µM), for inactives: top-dose activity change, negative = inhibition, hits mostly inhibitors. hit rate 1.6% among 410,000. AID 624417; further: potency means the concentration at half of the fitted maximal effect; on the % scale 0 is the no-effect control and ±100 the full control effect; nearly all actives have a fitted effect of over 55% in size
#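 Readout was luciferase luminescence, measured 12 min after detection reagent at room temperature. Beforehand, GLP-1R reporter HEK293 cells had sat 12 h, then received compounds for 24 hr at 37 deg C.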
# PTHR1 agonist = agonists of human PTHR1 parathyroid hormone receptor; Q03431; HEK293 GP2 PTHR1 cells, GloSensor cAMP luminescence, 1 h; Potency, µM (titrated, usually from 115 µM), for the others: at the highest dose activation, hits mostly activators; hit rate 0.075% among 410,000; AID 743266; further: potency means the concentration at half of the fitted maximal effect; nearly all actives have a fitted effect of over 55% in size
#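 HEK-293-derived GP2 cells expressing PTHR1 and a GloSensor cAMP reporter, 3,000/well, plated overnight, given luciferin plus IBMX (each 0.5 mM as added) for 1 h at 37 °C, then compound for 1 h at 37 °C. Luminescence was read after 15 min at room temperature.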
# Starred values were filed as active, the others as inactive; i = inactive; ? = inconclusive; . = no result shown; [ ] = another dose, or the depositor's remark. Unless noted, the call rests on the fitted dose curve; in most records, active means well fitted curve in the direction sought with a large enough effect; inconclusive means small, poorly fitted or top-dose-only effect, or another doubt; inactive means no such curve, though single readings can be large; an effect the other way counts as inactive or inconclusive.
SMILES,GLP-1R agonist,TRHR PAM,TRHR agonist,GLP1R cytotox,GLP1R inv ag,PTHR1 agonist
Cc1ccc(Cl)cc1-n1ncc2c(NCCc3ccccc3)ncnc21,.,-3,-1,-3%,?,-42%
Cc1cc(OCC(O)CN2CCc3ccccc3C2)ccc1Cl (configuration not stated),-6%,6,-1,-31%,7.1µM*,0%
O=C(N/C(=C/c1ccc(Br)cc1)C(=O)N1CCCC1=O)c1ccco1,6%,-6,0,2%,?,i
O=C(Nc1ccccc1)N(Cc1ccc(Cl)cc1)CC(O)C(F)(F)F (configuration not stated),12%,3,0,-19%,10µM*,i
COC(=O)c1c(NC(=O)CSc2nnnn2-c2ccccc2)sc2c1CCC(C(C)(C)C)C2 (configuration not stated),0%,-11,0,0%,5.6µM*,i
Cc1ccc(S(=O)(=O)N2CCCCC2C(=O)Nc2ccc(N(C)C)cc2)cc1 (configuration not stated),11%,.,.,-13%,7.1µM*,-28%
CCC(=O)N(CC(=O)Nc1sc(C)c(C)c1C(N)=O)Cc1ccc(F)cc1,15%,3,0,1%,1%,0%
CC(=O)Nc1sc2c(c1C#N)CCCC2,12%,2,0,18%,13%,i
CCCc1ccc(-c2cc(NC(=O)CSc3n[nH]c(N)n3)n(-c3ccccc3)n2)cc1,3%,1,-1,6%,50%,16µM*
COc1ccc2nc(C)cc(Nc3ccc(N4CCN(C)CC4)cc3)c2c1,11%,-6,0,?,5.6µM*,-15%
Cn1cc(C(=O)N/N=C/c2c(O)ccc3ccccc23)ccc1=O,0%,-2,12,53%,3.2µM*,i
CCS(=O)(=O)N1CCN(c2ccccc2)CC1,1%,32*,0,0%,-4%,-5%
CCOC(=O)/C(=C/c1ccc(N2CCC(c3ccccc3)=N2)cc1)C(C)=O,-1%,-1,46*,-24%,?,-45%
CN(N=Cc1ccccc1O)c1ccc2ccccc2n1,-7%,.,.,-9%,-10%,i
Cc1occc1C(=O)Nc1nnc(C(F)(F)F)s1,3%,-10,2,4%,-2%,22%[57.5 µM]
CCOC(=O)c1cccc(NS(=O)(=O)c2cc3[nH]c(=O)c(=O)[nH]c3cc2C)c1,.,46*,0,36%,15%,i
Cc1ccc(NC(=O)C2CC(=O)n3c(nc4ccccc43)N2)cc1C (configuration not stated),5%,0,0,0%,-1%,-2%
NC(=O)C1CCN(c2nc(C3CC3)nc3c2nnn3Cc2ccccc2Cl)CC1,8%,-3,0,-21%,-13%,-24%[57.5 µM]
CCCCN(C)CCCNC(=O)Cn1nc(CC)n2c(cc3sc(C)cc32)c1=O,.,2,0,1%,8%,-16%
Cc1ccc(/C=C2\SC(=S)N(CCCC(=O)Nc3ccc(O)cc3)C2=O)cc1,6%,5,1,-42%,?,11%
CC1N(C(=O)N(C)C)CCN1S(=O)(=O)c1ccccc1 (configuration not stated),5%,36*,-1,-9%,2%,i
Cc1ccnc(NS(=O)(=O)c2ccc(NC(=O)Cc3c(F)cccc3Cl)cc2)n1,13%,2,0,-27%,11%,-36%
Cc1cc(C)cc(C(=O)NCCCc2ccccc2)c1,-4%,3,-2,-7%,11µM*,i
Cc1ccccc1C(=O)N1CCC(C(=O)Nc2nc3ccc(F)cc3s2)CC1,-7%,8,2,-5%,10µM*,-35%
Cc1cc(NC(=O)CCN2CCC(C(N)=O)CC2)ccc1Br,3%,7,-1,24%,-4%,i
SMILES,GLP-1R agonist,TRHR PAM,TRHR agonist,GLP1R cytotox,GLP1R inv ag,PTHR1 agonist
CC(=O)C1=C(C)OC(N)=C(C#N)C1c1cccc([N+](=O)[O-])c1 (configuration not stated),-1%,-1,-1,0%,?,-44%
CC1(C(=O)Nc2cccc3c2CCCC3)CCN1C(=O)CCC1CCCC1 (configuration not stated),23%,.,.,-2%,11µM*,-46%
CC(C)(C)OC(=O)N1CCC[C@H]1c1nnc(SCc2c(F)cccc2Cl)o1,15%,-6,-2,-12%,8.9µM*,-22%
O=C(NC12CC3CC(CC(C3)C1)C2)N1CCN(c2ccccc2)CC1,6%,-7,1,-13%,?,-5%
CC[C@@]12C(=O)N(c3cccc(Br)c3)C(=O)N1[C@H](c1ccc(F)cc1)[C@@H]1C(=O)N(C3CCCCC3)C(=O)[C@@H]12,-3%,0,1,-31%,8.9µM*,-11%
Cc1oc(-c2cccs2)cc1C(=O)N1CCC(C)(C(=O)NS(=O)(=O)C2CC2)C1 (configuration not stated),-5%,.,.,4%,22%,i
CC1=CC(C)(C)N2C(=O)C3(N=C(N)NC(Nc4ccccc4)=N3)c3cc(C)cc1c32 (configuration not stated),0%,-5,0,?,3.5µM*,i
OCc1cn(Cc2ccc(O)c3ncccc23)cn1,.,1,0,.,.,.
Cc1cc(C)cc(NS(=O)(=O)c2ccc3[nH]cc(C(=O)NC4CCCCC4)c(=O)c3c2)c1,.,-5,0,-18%,7.1µM*,-2%
CCOc1ccc(/C=N/NC(=O)Cc2csc(Nc3cccc(C(F)(F)F)c3)n2)cc1,-20%,0,-1,-29%,2.2µM*,-21%[57.5 µM]
OC(CNc1ccnc2cc(Cl)ccc12)CNC1CCCCC1 (configuration not stated),-12%,.,.,5µM*,?,i
Cc1cccc(Cn2c(SCc3ccc(C(=O)NC4CCCCC4)cc3)nc3ccncc32)c1,.,-2,1,0%,11%,?
CCc1nc2ccccc2c(C(=O)OCC(=O)N(CCOC)c2c(N)n(Cc3ccccc3)c(=O)[nH]c2=O)c1C,7%,3,0,11%,35%,-12%
COc1ccc(-c2nc3cc(C)ccn3c2NC(=O)c2ccc(F)cc2)cc1,1%,3,0,-2%,-25%,i
CCCCN(C)C1=CC2=CC(=C(C#N)C#N)CCC2CC1 (configuration not stated),7%,-9,261*,2%,-16%,-3%
